# Measurements taken from PubChem BioAssay AID2284388 (EPA ToxCast).
# Results filed as inconclusive are left out. Active and inactive are the calls of the source. How the source made its calls: active means hit-call score of the fitted dose curve at least 0.9, where 1 is the maximum; inconclusive means response in the unintended direction; inactive means score below 0.9.
# Target: human Retinoid X Receptor beta (RXRb) Agonism, RXRB (gene 6257) (UniProt P28702)
# Assay: ERF_TW_NR_COA_hRXRB: Eurofins (ERF) Nuclear Receptor (NR) Functional Coactivator Assay for human Retinoid X Receptor beta (RXRb) Agonism
# Method: ERF_TW_NR_COA_hRXRB is a biochemical, single-readout assay that uses extracted gene-proteins in a cell-free assay. Measurements were taken 0.5 hours after chemical dosing in a 96-well plate. See RXRbeta Human Retinoid X NHR Functional Agonist Coactivator Assay, Panlabs.ERF_TW_NR_COA_hRXRB is an assay component calculated from the ERF_TW_NR_COA_hRXRB assay. It is designed to measure FRET using a type of binding reporter as detected by fluorescence intensity of fluorobexarotene with fluorimetry technology.Data from the assay component ERF_TW_NR_COA_hRXRB was analyzed at the assay endpoint, ERF_TW_NR_COA_hRXRB, in the positive analysis fitting direction relative to DMSO as the negative control and baseline of activity. Using a type of binding reporter, gain-of-signal activity can be used to understand changes in binding as they relate to gene RXRB. To generalize the intended target to other relatable targets, this assay endpoint is annotated to the nuclear receptor intended target family, where the subfamily is non-steroidal.
# Test compound and/or vehicle is incubated with the 2 nM retinoid X receptor beta (RXRbeta)-LBD and coactivator peptide for 30 minutes at RT. Determination of the amount of complex formed is read spectrofluorimetrically (excitation: 337 nm, emission: 520/490 nm). Test compound-induced increase fluorescence by 50 percent or more (>/=50%) relative to the 10 uM fluorobexarotene response indicates possible RXRbeta receptor agonist activity.
# Sequence of human Retinoid X Receptor beta (RXRb) Agonism, RXRB (gene 6257) (P28702 whole entry, looked up): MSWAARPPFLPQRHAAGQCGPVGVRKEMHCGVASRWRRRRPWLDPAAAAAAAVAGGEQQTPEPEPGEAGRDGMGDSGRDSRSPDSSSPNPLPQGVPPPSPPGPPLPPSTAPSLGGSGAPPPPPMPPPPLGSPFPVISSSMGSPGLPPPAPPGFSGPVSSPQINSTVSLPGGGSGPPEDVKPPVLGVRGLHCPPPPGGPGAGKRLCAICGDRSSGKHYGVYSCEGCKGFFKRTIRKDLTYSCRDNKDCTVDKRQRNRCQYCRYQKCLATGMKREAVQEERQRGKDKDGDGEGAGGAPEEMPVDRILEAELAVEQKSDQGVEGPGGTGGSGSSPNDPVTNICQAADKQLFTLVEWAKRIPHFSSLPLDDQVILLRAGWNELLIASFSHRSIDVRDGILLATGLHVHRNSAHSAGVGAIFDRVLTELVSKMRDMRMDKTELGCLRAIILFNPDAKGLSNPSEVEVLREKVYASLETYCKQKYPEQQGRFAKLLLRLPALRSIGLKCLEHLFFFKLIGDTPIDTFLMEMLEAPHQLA
Compound,outcome,AC50
Cc1ccc2cc3c(ccc4ccccc43)c3c2c1CC3,inactive,–
OCCCC(F)(F)C(F)(F)C(F)(F)C(F)(F)C(F)(F)C(F)(F)C(F)(F)F,inactive,–
O=S(=O)(O)C(F)(F)C(F)(F)C(F)(F)C(F)(F)C(F)(F)C(F)(F)C(F)(F)C(F)(F)F,inactive,–
CC(=O)c1cc(C(C)(C)C)cc2c1CCC2(C)C,–,14.5 µM (active)
CN(c1nccc(=O)[nH]1)C1CCN(c2nc3ccccc3n2Cc2ccc(F)cc2)CC1,inactive,–
CC1(C)CCC(C)(C)c2cc(C(=O)Nc3ccc(C(=O)O)cc3)ccc21,inactive,–
ClC1=C(Cl)[C@]2(Cl)[C@@H]3[C@@H]4C[C@@H]([C@H]5O[C@@H]45)[C@@H]3[C@@]1(Cl)C2(Cl)Cl,inactive,–
C/C(=C\c1ccc(C(=O)O)cc1)c1ccc2c(c1)C(C)(C)CCC2(C)C,inactive,–
O=C(O)C(F)(F)OC(F)(F)C(F)(F)OC(F)(F)C(F)(F)OC(F)(F)C(F)(F)C(F)(F)C(F)(F)F,inactive,–
O=C(O)C(F)(F)C(F)(F)C(F)(F)OC(F)(C(F)(F)F)C(F)(F)F,inactive,–
CCCc1c(OCCCOc2ccc(OCC(=O)O)cc2)ccc(C(C)=O)c1O,inactive,–
O=C(O)C(F)(F)C(F)(F)C(F)(F)C(F)(F)C(F)(F)C(F)(F)C(F)(F)C(F)(F)Cl,inactive,–
ClC1=C(Cl)[C@]2(Cl)[C@@H]3[C@H]4C[C@H]([C@@H]5O[C@H]45)[C@@H]3[C@@]1(Cl)C2(Cl)Cl,inactive,–
